From PubChem BioAssay (NCATS)
Records with an inconclusive call do not appear. Activity calls are given as the source filed them. Calls come from the whole dose curve; as a rule, active = well fitted curve in the direction sought with a large enough effect; inconclusive = small, poorly fitted or top-dose-only effect, or another doubt; inactive = no such curve, though single readings can be large; an effect the other way counts as inactive or inconclusive.

Assays:
[1] = Primary qHTS for inhibitors of nuclear receptor binding SET domain protein 2 (NSD2) in an RCH-ACV wild type WT cells (2C) (AID 1645877); note: nearly all actives have a fitted effect of over 70% in size; note: potency is the fitted concentration of half-maximal effect
[2] = Primary qHTS for inhibitors of nuclear receptor binding SET domain protein 2 (NSD2) in an isogenic RCH-ACV NSD2 p.E1099K mutant (9B) (AID 1645876); note: nearly all actives have a fitted effect of over 70% in size
[3] = NCATS anti-infectives library activity on HEK293 viability as a counter-qHTS vs the C. elegans viability qHTS (AID 1745854);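 note: HEK293 cells exposed to compounds for 24 hr before the viability read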
Method in brief: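 Compounds were acoustically plated (several concentrations, 1:5, final up to 41.7 uM), then 1500 HEK293 cells added per well and incubated 24 hr at 37C, 5% CO2. CellTiter-Glo was added and luminescence read after 10 min.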

[4] = Viability counterscreen for antagonist of constitutive androstane receptor (CAR) against the NCATS DSHEA and TCM libraries (AID 1794837);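 note: compound exposure lasted 24 h before viability reading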
Method in brief: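 Cell viability, CellTiter-Fluor, Ex/Em 405/540 nm, 1 h at 37C. HepG2-CYP2B6-hCAR, 2,500 cells/well; cpds + CITCO 48 uM final (antagonist mode), 24 h, 37C/5% CO2.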

[5] = Viability counterscreen for agonist of constitutive androstane receptor (CAR) against the NCATS DSHEA and TCM libraries (AID 1794838);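 note: HepG2 cells with CYP2B6 reporter and hCAR plus 0.75 µM PK11195 antagonist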
Method in brief: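 Viability by CellTiter-Fluor fluorescence, 405/540 nm, after 1 h at 37C. HepG2-CYP2B6-hCAR cells were exposed 24 h to test substances in presence of 0.75 uM PK11195 (final).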

[6] = biological target: Rap guanine nucleotide exchange factor 3 (Homo sapiens) (UniProt O95398); assay: Confirmatory qHTS for antagonist of cAMP-regulated guanine nucleotide exchange factor 3 (EPAC1) (AID 1645880); note: potency is the fitted concentration of half-maximal effect; nearly all actives have a fitted effect of over 55% in size
Method in brief: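 Nucleotide exchange uses 100 nM EPAC1, 250 nM RAP1B-BODIPY-GDP and 50 uM GDP, with compounds in a concentration-titration series. After 5 min at room temperature, fluorescence (480 nm ex/540 nm em) is read every 5 min for 30 min. Data are normalized to control ATA and DMSO.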

[7] = biological target: Rap guanine nucleotide exchange factor 3 (Homo sapiens) (UniProt O95398); assay: Confirmatory qHTS for agonist of cAMP-regulated guanine nucleotide exchange factor 3 (EPAC1) (AID 1645881);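 note: EPAC1 catalysed release of BODIPY-GDP from Rap1B seen as fluorescence loss; nearly all actives have a fitted effect of over 75% in size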
[8] = biological target: Rap guanine nucleotide exchange factor 4 (Homo sapiens) (UniProt Q8WZA2); assay: Confirmatory qHTS for agonist of cAMP-regulated guanine nucleotide exchange factor 4 (EPAC2) (AID 1645884);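 note: nucleotide exchange releases bodipy-GDP from Rap1 and this lowers its fluorescence; nearly all actives have a fitted effect of over 65% in size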
[9] = biological target: Rap guanine nucleotide exchange factor 4 (Homo sapiens) (UniProt Q8WZA2); assay: Confirmatory qHTS for antagonist of cAMP-regulated guanine nucleotide exchange factor 4 (EPAC2) (AID 1645885); note: nearly all actives have a fitted effect of over 25% in size

Sequence of Rap guanine nucleotide exchange factor 4 (Homo sapiens) (Q8WZA2 whole entry, looked up): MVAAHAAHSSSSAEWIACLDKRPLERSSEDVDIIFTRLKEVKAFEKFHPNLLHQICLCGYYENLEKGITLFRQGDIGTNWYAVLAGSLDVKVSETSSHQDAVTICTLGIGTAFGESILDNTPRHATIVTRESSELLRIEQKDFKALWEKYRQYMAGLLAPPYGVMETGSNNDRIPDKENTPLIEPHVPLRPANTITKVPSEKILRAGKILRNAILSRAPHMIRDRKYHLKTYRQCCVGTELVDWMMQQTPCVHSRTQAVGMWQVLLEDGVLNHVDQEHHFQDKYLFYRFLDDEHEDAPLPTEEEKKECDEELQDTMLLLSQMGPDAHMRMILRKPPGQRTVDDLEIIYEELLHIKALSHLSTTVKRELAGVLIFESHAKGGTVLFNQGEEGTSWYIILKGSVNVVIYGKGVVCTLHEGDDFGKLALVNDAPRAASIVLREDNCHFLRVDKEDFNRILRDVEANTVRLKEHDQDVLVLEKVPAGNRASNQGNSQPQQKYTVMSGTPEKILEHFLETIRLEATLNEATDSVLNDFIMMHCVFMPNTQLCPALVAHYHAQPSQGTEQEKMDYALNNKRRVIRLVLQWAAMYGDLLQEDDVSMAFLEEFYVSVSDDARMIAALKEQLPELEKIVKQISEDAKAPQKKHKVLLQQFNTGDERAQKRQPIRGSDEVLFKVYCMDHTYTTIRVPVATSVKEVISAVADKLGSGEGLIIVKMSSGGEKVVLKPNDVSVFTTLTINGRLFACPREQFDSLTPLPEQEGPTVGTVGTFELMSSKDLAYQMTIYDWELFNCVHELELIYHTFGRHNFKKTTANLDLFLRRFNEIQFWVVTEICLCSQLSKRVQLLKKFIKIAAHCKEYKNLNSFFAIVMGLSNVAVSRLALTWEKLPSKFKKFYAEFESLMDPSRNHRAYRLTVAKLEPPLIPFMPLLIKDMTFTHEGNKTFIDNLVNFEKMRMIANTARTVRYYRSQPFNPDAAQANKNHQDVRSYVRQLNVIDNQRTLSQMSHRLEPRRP
Sequence of Rap guanine nucleotide exchange factor 3 (Homo sapiens) (O95398 whole entry, looked up): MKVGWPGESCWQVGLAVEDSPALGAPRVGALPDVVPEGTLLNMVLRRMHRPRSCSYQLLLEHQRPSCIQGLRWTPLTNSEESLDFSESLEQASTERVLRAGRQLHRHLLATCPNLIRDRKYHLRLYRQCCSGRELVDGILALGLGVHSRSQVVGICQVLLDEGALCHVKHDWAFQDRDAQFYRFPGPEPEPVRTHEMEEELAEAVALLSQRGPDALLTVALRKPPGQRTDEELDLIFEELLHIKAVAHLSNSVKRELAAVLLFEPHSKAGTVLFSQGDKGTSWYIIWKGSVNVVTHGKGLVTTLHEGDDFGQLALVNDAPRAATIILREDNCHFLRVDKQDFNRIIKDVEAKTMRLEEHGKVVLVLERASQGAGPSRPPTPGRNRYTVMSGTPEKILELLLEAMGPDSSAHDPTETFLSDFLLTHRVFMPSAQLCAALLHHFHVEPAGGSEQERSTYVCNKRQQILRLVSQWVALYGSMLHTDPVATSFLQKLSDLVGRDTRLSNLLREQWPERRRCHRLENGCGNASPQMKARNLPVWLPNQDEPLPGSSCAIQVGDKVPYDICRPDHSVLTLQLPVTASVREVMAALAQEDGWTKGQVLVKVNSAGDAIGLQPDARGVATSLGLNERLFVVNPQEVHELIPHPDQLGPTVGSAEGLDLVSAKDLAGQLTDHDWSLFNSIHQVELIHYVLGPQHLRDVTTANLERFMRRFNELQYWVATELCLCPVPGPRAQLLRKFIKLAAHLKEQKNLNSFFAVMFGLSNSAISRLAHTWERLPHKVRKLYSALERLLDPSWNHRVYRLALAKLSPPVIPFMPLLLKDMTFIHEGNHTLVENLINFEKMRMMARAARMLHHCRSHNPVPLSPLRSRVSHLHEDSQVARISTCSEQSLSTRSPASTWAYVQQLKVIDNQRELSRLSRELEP

SMILES: CC(=O)O[C@H]1CC[C@]2(C)[C@H]3CC[C@]4(C)Oc5oc(C)cc(=O)c5C[C@H]4[C@]3(C)CC[C@H]2C1(C)C
- Potency [1]: 7.09 µM (active)

SMILES: COc1cc2c(c(OC)c1CC=C(C)C)C[C@H](c1ccc(O)c(CC=C(C)C)c1O)CO2
- Potency [1]: inactive

SMILES: CC(C)(O)C1Cc2c(ccc(C(=O)CCc3ccccc3)c2O)O1 (stereo not drawn)
- Potency [1]: inactive

SMILES: CC1OC2OC(=O)C3(C)CC4C5(CO5)C5=CC(=O)OC(C)(C)C5=CC(=O)C4(C)C(C1=O)C23 (stereo not drawn)
- Potency [1]: 8.93 µM (active)

SMILES: O=C(O)c1ccc(N2C(=O)/C(=C/c3ccc(-c4ccc([N+](=O)[O-])cc4)o3)C=C2c2ccccc2)cc1
- Potency [1]: inactive

SMILES: C=C1C(=O)OC2C=C(C)CC/C=C(\CO)CC(O)C12 (stereo not drawn)
- Potency [1]: 20.5 µM (active)

SMILES: C=C[C@](C)(O)CC[C@H]1C(C)=CC(=O)[C@H]2C(C)(C)CCC[C@]12C
- Potency [1]: 18.3 µM (active)

SMILES: COc1ccccc1-c1ccc(-c2cn(C(=O)N3CCCCC3Cc3ccccc3)nn2)cc1 (stereo not drawn)
- Potency [1]: inactive

SMILES: C[C@@H]1O[C@@H](O[C@H]2[C@@H]3C=CO[C@@H](O[C@@H]4O[C@H](CO)[C@@H](O)[C@H](O)[C@H]4O)[C@@H]3[C@@]3(CO)O[C@@H]23)[C@H](O)[C@H](OC(=O)/C=C/c2ccccc2)[C@H]1O
- Potency [1]: 5.41 µM (active)

SMILES: CN1CCN(c2ccc(-c3cccc(CN4CCOCC4)c3)cc2NC(=O)c2c[nH]c(=O)cc2C(F)(F)F)CC1
- Potency [1]: inactive

SMILES: O=C(Cc1cccc(OC(F)(F)F)c1)Nc1ccc(CCCCc2nnc(NC(=O)Cc3ccccn3)s2)nn1
- Potency [2]: inactive
- outcome [3]: inactive

SMILES: C[C@H]1CC[C@@]2(OC1)O[C@H]1CC3[C@@H]4CC[C@@H]5C[C@@H](O[C@@H]6O[C@H](CO)[C@@H](O[C@@H]7O[C@H](CO[C@@H]8OC[C@@H](O)[C@H](O)[C@H]8O)[C@@H](O[C@@H]8O[C@H](CO)[C@H](O)[C@H](O)[C@H]8O)[C@H](O)[C@H]7O)[C@H](O)[C@H]6O)CC[C@]5(C)C4CC[C@]3(C)[C@H]1[C@@H]2C (stereo partly drawn)
- Potency [1]: 3.46 µM (active)

SMILES: C=C1[C@H]2CC[C@H](C(=O)O)[C@@]23CC[C@H](C3)C1(C)C
- Potency [2]: inactive
- Potency [1]: inactive
- outcome [4]: inactive
- outcome [5]: inactive

SMILES: C=C1/C(=C/C=C2\CCC[C@]3(C)[C@@H]([C@H](C)/C=C/[C@@H](C)C(C)C)CC[C@@H]23)C[C@@H](O)C[C@@H]1O
- Potency [1]: 14.5 µM (active)

SMILES: C=C(C(=O)OC[C@H]1O[C@@H](OC(=O)/C=C/c2ccccc2)[C@H](O)[C@@H](O)[C@@H]1O)C(O)CO (stereo partly drawn)
- Potency [1]: 5.63 µM (active)

SMILES: COC1=CC(=O)O/C1=C(/OC)[C@@H]1O[C@H]1c1ccccc1
- Potency [1]: 18.3 µM (active)

SMILES: O=c1[nH]c2ccccc2n1CCN1CCN(c2cccc(C(F)(F)F)c2)CC1
- Potency [1]: inactive

SMILES: C=C1/C(=C/C=C2\CCC[C@]3(C)[C@@H]([C@@H](C)OCCC(O)(CC)CC)CC[C@@H]23)C[C@@H](O)C[C@@H]1O
- Potency [1]: 20.5 µM (active)

SMILES: CC[C@H](C)/C=C(C)/C=C/C1=CC2=C(Cl)C(=O)[C@](C)(O)[C@H](OC(C)=O)[C@H]2CO1
- Potency [1]: 10.1 µM (active)

SMILES: COc1cc(OC)c(NC(=O)c2ccc(Cc3cc4c(cc3C)C(C)(C)CCC4(C)C)o2)c(OC)c1
- Potency [1]: 23 µM (active)

SMILES: COc1ccccc1C(=O)Nc1cc2c(cc1N1CCCC1)n(C)c(=O)n2C
- Potency [1]: 23.5 µM (active)

SMILES: C[C@@H]1O[C@@H](O[C@H]2[C@H](OC(=O)[C@]34CCC(C)(C)C[C@H]3C3=CCC5[C@@]6(C)C[C@H](O)[C@H](O[C@@H]7O[C@H](C(=O)O)[C@@H](O)[C@H](O)[C@H]7O)[C@@](C)(CO)C6[C@H](O)C[C@@]5(C)[C@]3(C)C[C@H]4O)O[C@@H](CO)[C@@H]2O)[C@H](O)[C@H](O)[C@H]1O[C@@H]1OC[C@@H](O)[C@H](O[C@H]2OC[C@](O)(CO)[C@H]2O)[C@H]1O (stereo partly drawn)
- Potency [1]: 0.122 µM (active)

SMILES: C/C=C(/C=C(C)/C=C/C=C/C=C(\C)C(=O)C12OC1C(O)(CCO)NC2=O)C(=O)OC (stereo not drawn)
- Potency [1]: 7.96 µM (active)

SMILES: CO[C@H]1O[C@@H]2O[C@@]3(C)CCC4[C@H](C)CCC([C@H]1C)[C@]42OO3 (stereo partly drawn)
- Potency [1]: 6.49 µM (active)

SMILES: O=C(O)c1cc2ccccc2c(Cc2c(O)c(C(=O)O)cc3ccccc23)c1O
- Potency [6]: 4.44 µM (active)
- outcome [7]: inactive
- outcome [8]: inactive
- Potency [9]: inactive

SMILES: COc1cccc(N2CCN(C3=Nc4c(F)cccc4[C@H](CC(=O)O)N3c3cc(C(F)(F)F)ccc3OC)CC2)c1
- outcome [3]: inactive
